The record followed here is PubChem BioAssay AID504339 (National Center for Advancing Translational Sciences (NCATS), 2011).

Among all 390,000 compounds or so, about 17,000 (4.4%) were called active. Another 8% or so got no clear call; they are omitted. What follows is part of a selection rich in actives, with near analogues and random picks from the rest. A number with no mark means an inactive call. The call rests on the fitted dose curve; in most records, active means well fitted inhibition curve with a large enough effect; inconclusive means small, poorly fitted or top-dose-only effect; inactive means no such curve, though single readings can be large or run the other way.
On the % scale 0 is the no-effect control and ±100 the full control effect; potency means the concentration at half of the fitted maximal effect.

The assay deals with Lysine-specific demethylase 4A (Homo sapiens) (UniProt O75164). Description: qHTS Assay for Inhibitors of JMJD2A-Tudor Domain. Further: nearly all actives have a fitted effect of over 50% in size. The note with it: AlphaScreen JMJD2A-Tudor / H3K4me3 peptide binding; series mostly up to 114 µM; activity change, negative = inhibition: at the top concentration.
Sequence of Lysine-specific demethylase 4A (Homo sapiens) (O75164 whole entry, looked up, the tested form may be a part): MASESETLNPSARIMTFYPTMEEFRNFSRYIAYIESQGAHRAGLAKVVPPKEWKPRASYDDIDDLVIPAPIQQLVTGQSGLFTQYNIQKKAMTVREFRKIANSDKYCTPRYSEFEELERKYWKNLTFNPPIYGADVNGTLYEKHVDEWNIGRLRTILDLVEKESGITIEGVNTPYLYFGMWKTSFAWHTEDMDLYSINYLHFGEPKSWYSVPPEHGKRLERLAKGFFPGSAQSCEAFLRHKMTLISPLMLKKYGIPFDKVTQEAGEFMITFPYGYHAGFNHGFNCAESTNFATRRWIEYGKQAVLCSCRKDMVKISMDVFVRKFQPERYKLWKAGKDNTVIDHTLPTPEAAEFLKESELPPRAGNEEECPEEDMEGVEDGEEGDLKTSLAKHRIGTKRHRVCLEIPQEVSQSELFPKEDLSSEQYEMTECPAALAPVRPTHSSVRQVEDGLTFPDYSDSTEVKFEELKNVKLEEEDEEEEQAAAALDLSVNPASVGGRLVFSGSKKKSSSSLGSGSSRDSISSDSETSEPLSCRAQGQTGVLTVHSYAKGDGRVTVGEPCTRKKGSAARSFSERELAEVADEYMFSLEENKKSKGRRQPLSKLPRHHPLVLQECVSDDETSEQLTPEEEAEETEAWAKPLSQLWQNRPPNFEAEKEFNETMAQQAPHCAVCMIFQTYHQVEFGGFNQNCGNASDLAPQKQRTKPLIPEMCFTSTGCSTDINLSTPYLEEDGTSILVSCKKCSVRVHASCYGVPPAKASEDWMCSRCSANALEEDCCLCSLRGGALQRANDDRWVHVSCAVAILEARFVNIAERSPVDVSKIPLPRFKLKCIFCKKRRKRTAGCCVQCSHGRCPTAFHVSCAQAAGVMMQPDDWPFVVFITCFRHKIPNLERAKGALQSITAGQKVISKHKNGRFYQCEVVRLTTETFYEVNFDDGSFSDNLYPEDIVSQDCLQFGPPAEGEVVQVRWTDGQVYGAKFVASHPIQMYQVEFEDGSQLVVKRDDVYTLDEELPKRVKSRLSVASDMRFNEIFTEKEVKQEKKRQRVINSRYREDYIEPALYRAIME
On to `CC(=O)Nc1cccc(OCC(=O)/C=C2\N(C)c3ccccc3C2(C)C)c1`, for which the “activity change, negative = inhibition” value is -26.1%.
Still for that read-out and setting: for `Cc1cccc(C(=O)Nc2ccc(-c3nc4ccccc4s3)c(C)c2)c1` the value was -17%.
In the case of `CC(=O)O[C@H]1c2ccccc2-c2ccccc2[C@@H]1OC(C)=O`, the “activity change, negative = inhibition” value is 11%.
Still for that read-out and setting: the value for `CCN(CC)S(=O)(=O)c1ccc2c(c1)nc(CN(C)C(=O)Nc1ccc(Cl)cc1)n2C` was -0.993%; that for `O=C(CNC(=O)COc1ccccc1)NCCc1ccccn1` was -15.4%.
For `CCc1ccc(CN(Cc2ccco2)C(=O)COc2ccc(Cl)c(C)c2)cc1`, the “activity change, negative = inhibition” value is 21.1%.
Still for that read-out and setting: for `Cc1cc(C)c2oc(C(=O)Nc3ccc(S(=O)(=O)N(C)c4ccccc4)cc3)cc(=O)c2c1` the value was -9.03%; for `Cc1ccc(NC(=O)CN2C(=O)CC(C)Sc3ccccc32)c(C)c1` (stereo not drawn), -13.1%; for `COc1ccc(Cn2c(=O)c3oc4ccccc4c3n(CC(=O)Nc3ccc(F)cc3F)c2=O)cc1`, -16.5%.
On the same count and under the same terms, the value for `CCOC(=O)c1ccc(NC(=S)N2CCCC2)cc1` was -7.88%; that for `CCOc1ccc(/C=C(/C#N)c2nnc(N3CCOCC3)n2-c2ccccc2)cc1OC` was -20.7%; that for `CCC(=O)N1CCc2cc(Br)cc(S(=O)(=O)CCC(=O)N3CCN(c4ccc(F)cc4)CC3)c21` was -17.4%.
With `COc1c(Cl)cc(C(=O)N(Cc2ccccc2F)C2CCS(=O)(=O)C2)cc1Cl` (stereo not drawn), the “activity change, negative = inhibition” value is -16%.
For `Cc1ccc(Cl)cc1NC(=O)CCC(=O)N1CC(C)Sc2ccccc21` (stereo not drawn), the “activity change, negative = inhibition” value is 0%.
Still for that read-out and setting: the value for `COc1ccc(OC)c(NC(=O)Cn2c(=O)n(Cc3ccccc3)c(=O)c3ccccc32)c1` was -19.8%; that for `Cc1cc2nn(-c3ccc(Cl)cc3)nc2cc1NC(=O)C(C)C` was -3.59%; that for `CC(=O)Nc1ccc(S(=O)(=O)N2CCN(c3ccccc3)CC2)cc1` was -21.8%.
On the same count and under the same terms, the value for `COc1ccc(NC(=O)Cn2c(=O)cc(C)c3c(C)nn(-c4cccc(Cl)c4C)c32)cc1OC` was -2.88%; that for `O=C(Cn1cc(SCc2ccccc2)c2ccccc21)N1CCCCC1` was -17.6%; that for `CCOc1ccc(NC(=O)Cn2cc(C(=O)c3ccc(C)cc3)c(=O)c3cc4c(cc32)OCCO4)cc1` was -20.5%.
As to `O=C1Nc2cc(C(=O)N3CCN(c4ccc(F)cc4)CC3)ccc2NC1CSCc1cccc(F)c1` (stereo not drawn), the Potency is 20 µM (active).
With `COc1ccc(CCNC(=O)COC(=O)C2CC2C)cc1` (stereo not drawn), the “activity change, negative = inhibition” value was 7.09%.
Turning to `CCOc1cc(C2C(C(=O)OC)=C(C)NC3=C2C(=O)c2ccccc23)ccc1O` (stereo not drawn), the Potency is 50.1 µM (active).
As to `C=CCO/N=C/C1=C(O)C(C(=O)OC)C(C)(C)CC1=O` (stereo not drawn), the Potency was 79.4 µM (active).
As for `Cc1ccccc1CN1C[C@@H]2C[C@@H](c3cn(C)nc3-c3ccccc3)N3CCC[C@@]23C1=O`, the Potency was 63.1 µM (active).
Same read-out and setting: the value for `O=C1CN(Cc2ccccc2)S(=O)(=O)c2ccccc21` was 79.4 µM (active).
`COc1ccc(N(Cc2ccc(N(C)C)cc2)C(=O)c2ccc(S(C)(=O)=O)cc2)cc1`: the Potency was 63.1 µM (active).
Consider `Cc1ccc(C)c(CNC(=O)c2cc3ccccn3n2)c1`, for which the “activity change, negative = inhibition” value was -3.25%.
Take `O=C(c1ccc2c(c1)N(Cc1ccccc1F)C(=O)c1ccccc1S2(=O)=O)N1CCOCC1`: the “activity change, negative = inhibition” value was -8.08%.
Still for that read-out and setting: the value for `Cc1nc2nc(NCc3cccc(Br)c3)[nH]n2c(=O)c1Cc1ccccc1` was -9.38%; that for `N#Cc1c(C(F)(F)F)cc(-c2ccc(Cl)cc2)nc1SCC(=O)O` was -19.7%; that for `CC(=O)NC(c1cccs1)c1cc(Cl)c2cccnc2c1O` (stereo not drawn) was -29.9%.
The same measure, in the same setting: for `CCCCN(CC)CCCNC(=O)Cn1ncc2c([nH]c3ccc(C)cc32)c1=O` the value was -26.9%; for `COc1ccc(-c2nc(SCC(=O)N3CCCC3)n[nH]2)cc1`, -4.14%; for `CC(C)c1ccc2oc(-c3cc(NC(=O)c4cccs4)ccc3Cl)nc2c1`, -2.99%.
`COc1ccc(CCNC(=O)COC(=O)c2cc(=O)c3ccccc3o2)cc1`: the “activity change, negative = inhibition” value is 5.23%.
Same read-out and setting: the value for `Cc1ccc(-c2nnc(Nc3cccc(Br)c3)c3ccccc23)cc1S(=O)(=O)NCC1CCCO1` (stereo not drawn) was -10%; that for `O=S(=O)(NCCc1nnc2ccc(SCc3ccc(Cl)cc3Cl)nn12)c1ccccc1` was -28.2%.
The same measure, in the same setting: the value for `CCN(CC(=O)NC1CCS(=O)(=O)C1)c1nc(-c2cccnc2)nc2ccccc12` (stereo not drawn) was -15%; that for `CCOC(=O)C1C(=O)NCC1c1ccccc1` (stereo not drawn) was -4.29%.
In the case of `CSc1nnc(SCc2nc3sc(C(=O)O)c(C)c3c(=O)[nH]2)s1`, the Potency was 12.6 µM (active).
In the case of `COc1cccc(Cn2c(SCc3ccc(C(=O)N4CCCCC4)cc3)nc3ccncc32)c1`, the “activity change, negative = inhibition” value was -19.1%.
`Cc1ccc(-c2nn3c(=O)cc(CN4CCN(S(=O)(=O)c5ccc(Cl)cc5)CC4)nc3s2)cc1`: the “activity change, negative = inhibition” value was -0.325%.
Regarding `S=C(c1ccc(-c2ccccc2)o1)N1CCCCC1`, the Potency was 20 µM (active).
Regarding `Cc1ccc(C)c(NC(=S)NNC(=S)Nc2ccc(C(C)C)cc2)c1`, the Potency is 56.2 µM (active).
For the compound `CC(C)(C)OC(=O)N1CCC(NC(=O)c2[nH]cnc2C(=O)N[C@@H](Cc2ccccc2)C(=O)OCc2ccccc2)CC1`, the “activity change, negative = inhibition” value is -31.4%.
The same measure, in the same setting: the value for `CCOC(=O)CNC(=O)c1cc2c(=O)n3cccc(C)c3nc2s1` was 6.48%; that for `Cc1ccccc1C(=O)N1CCN(c2ccc(NC(=O)c3cccs3)cc2)CC1` was -29.7%.
